Laboratory results reported in PubChem BioAssay (Tox21).
Results filed as inconclusive are left out. The source made the active and inactive calls. Unless noted, the call rests on the fitted dose curve; in most records, active means well fitted curve in the direction sought with a large enough effect in the repeat runs; inconclusive means weak or mixed curves; inactive means no such curve, though single readings can be large; an effect the other way counts as inactive or inconclusive.

Legend:
[1] = qHTS RealTime-Glo MT Cell Viability Assay in HEK293 cells - 0 hour (AID 1224880); further: top concentration of the series differs between compounds; nearly all actives have a fitted effect of over 45% in size
In short: (§1)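 Viable HEK293 cells reduce a cell-permeant prosubstrate; the product diffuses out and is consumed by NanoLuc in the medium to give light. Compounds went in after a 5 h incubation and plates were read over the treatment course.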

[2] = A CellTox Green Cytotoxicity Assay to monitor cytotoxicity in HEK293 cells - 32 hour (AID 1224881); further: nearly all actives have a fitted effect of over 40% in size; further: potency means the concentration at half of the fitted maximal effect
In short: (§2)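 Fluorescence intensity, read at 0, 8, 16, 24, 32 and 40 h of compound treatment, reflected dye binding to DNA of dead HEK293 cells; compounds (23 nL, DMSO) were added 5 h after plating cells with reagent.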

[3] = A CellTox Green Cytotoxicity Assay to monitor cytotoxicity in HepG2 cells - 0 hour (AID 1224882); further: nearly all actives have a fitted effect of over 35% in size
In short: (§3)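 Using 1536-well format, dye-containing HepG2 suspension was seeded, allowed 5 h at 37 C/5% CO2, dosed by pintool with compounds, positive and negative controls, and imaged for fluorescence across 40 h.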

[4] = A CellTox Green Cytotoxicity Assay to monitor cytotoxicity in HEK293 cells - 8 hour (AID 1224884); further: nearly all actives have a fitted effect of over 35% in size
In short: as §2

[5] = qHTS RealTime-Glo MT Cell Viability Assay in HepG2 cells - 16 hour (AID 1224885); further: nearly all actives have a fitted effect of over 50% in size
In short: (§4)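 HepG2 suspension premixed with RealTime-Glo reagents is plated at 600 cells per well and left 5 h at 37 C/5% CO2. Compounds in DMSO then go in, and bioluminescence reflecting viable cell number is recorded over 40 h.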

[6] = qHTS RealTime-Glo MT Cell Viability Assay in HEK293 cells - 8 hour (AID 1224887); further: top concentration of the series differs between compounds; nearly all actives have a fitted effect of over 50% in size
In short: as §1

[7] = A CellTox Green Cytotoxicity Assay to monitor cytotoxicity in HEK293 cells - 16 hour (AID 1224888); further: nearly all actives have a fitted effect of over 35% in size; further: potency means the concentration at half of the fitted maximal effect
In short: as §2

[8] = qHTS RealTime-Glo MT Cell Viability Assay in HepG2 cells - 0 hour (AID 1224889); further: nearly all actives have a fitted effect of over 50% in size
In short: as §4

[9] = A CellTox Green Cytotoxicity Assay to monitor cytotoxicity in HepG2 cells - 8 hour (AID 1224890); further: nearly all actives have a fitted effect of over 45% in size; further: potency means the concentration at half of the fitted maximal effect
In short: as §3

[10] = qHTS assay to identify small molecule antagonists of the estrogen receptor alpha (ER-alpha) signaling pathway using the BG1 cell line in the presence of 0.1 nM 17-beta-estradiol - cell viability counter screen (AID 1259241); further: nearly all actives have a fitted effect of over 40% in size
In short: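 Following 5 days in phenol red-free medium with charcoal-stripped serum, VM7Luc4E2 cells received test compounds alongside 0.1 nM 17beta-estradiol (final) at 37C for 22 hr. Live cells were then quantified via protease-substrate fluorescence.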

[11] = qHTS assay to identify small molecule antagonists of the androgen receptor (AR) signaling pathway using the MDA cell line in the presence of 0.5 nM R1881 - cell viability counter screen (AID 1259242); further: nearly all actives have a fitted effect of over 45% in size
In short: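 Viability of MDA-kb2 cells was multiplexed with the luciferase AR readout; after 16 hr with compounds and R1881 at 0.5 nM final, CellTiter-Fluor fluorescence was recorded.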

[12] = qHTS assay to identify small molecule HDAC inhibitors (AID 1259364);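 further: wild-type HCT-116 cells with endogenous class I/II HDAC activity; top concentration of the series differs between compounds; nearly all actives have a fitted effect of over 45% in size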
In short: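 Read-out: luminescence of HDAC-Glo I/II reagent, 30 min RT, reflecting class I/II deacetylase activity in whole HCT-116 cells pre-exposed 2 h to DMSO-dissolved compounds.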

[13] = qHTS assay to identify small molecule HDAC inhibitors - cell viability counter screen (AID 1259365); further: series mostly up to about 92 µM; nearly all actives have a fitted effect of over 50% in size
In short: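 HCT-116 wild-type, overnight attachment; 2hr drug exposure, 37C; CellTiter-Glo luminescent ATP readout after 30min RT.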

[14] = qHTS assay to identify small molecule agonists of the sonic hedgehog signaling (Shh) pathway - cell viability counter screen (AID 1259366); further: nearly all actives have a fitted effect of over 50% in size
In short: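 Compounds in DMSO were pin-transferred onto 3T3 Gli1-Luc cells that had settled 4hr; plates then stood 24hr at 37C and 5% CO2. One hour before the end, CellTiter-Fluor was added and fluorescence recorded.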

[15] = qHTS assay to identify small molecule antagonists of the sonic hedgehog signaling (Shh) pathway - cell viability counter screen (AID 1259367); further: nearly all actives have a fitted effect of over 55% in size
In short: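 NIH/3T3-derived Gli1-Luc reporter cells (2,000 per well) rested 4 hr at 37 C, then received DMSO compounds plus conditioned medium. After 23 hr of treatment, CellTiter-Fluor was added for 1 hr at 37C and fluorescence read.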

[16] = A CellTox Green Cytotoxicity Assay to monitor cytotoxicity in HepG2 cells - 32 hour (AID 1224883); further: nearly all actives have a fitted effect of over 50% in size
In short: as §3

[17] = qHTS RealTime-Glo MT Cell Viability Assay in HEK293 cells - 24 hour (AID 1224886)
In short: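 Reads taken at 0, 8, 16, 24, 32 and 40 h from the same wells. HEK293 cells (600/well) carried RealTime-Glo reagents from seeding, with compound added after a 5 h settle at 37 C.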

[18] = qHTS assay to identify small molecule phospholipidosis (PLD) inducers (AID 1259344; active means well fitted curve in the direction sought with a large enough effect; an effect the other way counts as inactive or inconclusive)
In short: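 HepG2 cells on collagen I, attached 4 h at 37 C, were co-treated with compound and LipidTOX Red dye for 24 h at 37 C, then fixed with paraformaldehyde plus Hoechst 33342 and imaged by high-content microscopy for phospholipid accumulation.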

[19] = target: Androgen receptor (Homo sapiens) (UniProt P10275); assay: qHTS assay to identify small molecule antagonists of the androgen receptor (AR) signaling pathway using the MDA cell line in the presence of 0.5 nM R1881 (AID 1259243); further: nearly all actives have a fitted effect of over 50% in size
Chain of Androgen receptor (Homo sapiens) (P10275 whole entry, looked up): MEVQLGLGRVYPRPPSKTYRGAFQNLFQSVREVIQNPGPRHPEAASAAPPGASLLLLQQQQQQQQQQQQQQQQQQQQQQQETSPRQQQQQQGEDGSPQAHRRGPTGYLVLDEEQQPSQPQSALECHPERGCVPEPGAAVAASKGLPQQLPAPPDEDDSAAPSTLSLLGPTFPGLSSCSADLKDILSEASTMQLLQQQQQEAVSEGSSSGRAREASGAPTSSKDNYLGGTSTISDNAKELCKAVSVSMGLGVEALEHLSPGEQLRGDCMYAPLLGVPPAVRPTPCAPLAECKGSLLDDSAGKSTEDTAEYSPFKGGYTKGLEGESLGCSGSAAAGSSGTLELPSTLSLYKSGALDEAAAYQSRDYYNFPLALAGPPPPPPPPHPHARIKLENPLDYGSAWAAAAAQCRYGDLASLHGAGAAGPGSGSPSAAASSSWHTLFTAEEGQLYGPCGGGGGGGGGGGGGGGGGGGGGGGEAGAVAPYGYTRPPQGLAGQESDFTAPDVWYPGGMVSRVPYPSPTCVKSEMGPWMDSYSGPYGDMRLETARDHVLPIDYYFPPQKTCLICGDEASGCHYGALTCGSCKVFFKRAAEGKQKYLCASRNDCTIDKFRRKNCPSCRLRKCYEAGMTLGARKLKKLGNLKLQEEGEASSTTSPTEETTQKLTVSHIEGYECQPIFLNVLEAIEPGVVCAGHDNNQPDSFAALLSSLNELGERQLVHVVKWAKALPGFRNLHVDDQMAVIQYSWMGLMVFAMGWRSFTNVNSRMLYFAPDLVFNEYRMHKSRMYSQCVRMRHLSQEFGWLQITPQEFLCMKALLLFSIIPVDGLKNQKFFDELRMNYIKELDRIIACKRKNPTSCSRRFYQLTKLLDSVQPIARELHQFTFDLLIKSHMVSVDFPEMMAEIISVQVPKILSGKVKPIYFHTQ
In short: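 Reporter cells cultured without CO2 receive test chemicals, then 0.5 nM R1881 final; after 16 hr at 37C, ONE-Glo is added and light output recorded.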

[20] = target: Estrogen receptor (Homo sapiens) (UniProt P03372); assay: qHTS assay to identify small molecule antagonists of the estrogen receptor alpha (ER-alpha) signaling pathway using the BG1 cell line in the presence of 0.1 nM 17-beta-estradiol (AID 1259244); further: nearly all actives have a fitted effect of over 50% in size
Chain of Estrogen receptor (Homo sapiens) (P03372 whole entry, looked up): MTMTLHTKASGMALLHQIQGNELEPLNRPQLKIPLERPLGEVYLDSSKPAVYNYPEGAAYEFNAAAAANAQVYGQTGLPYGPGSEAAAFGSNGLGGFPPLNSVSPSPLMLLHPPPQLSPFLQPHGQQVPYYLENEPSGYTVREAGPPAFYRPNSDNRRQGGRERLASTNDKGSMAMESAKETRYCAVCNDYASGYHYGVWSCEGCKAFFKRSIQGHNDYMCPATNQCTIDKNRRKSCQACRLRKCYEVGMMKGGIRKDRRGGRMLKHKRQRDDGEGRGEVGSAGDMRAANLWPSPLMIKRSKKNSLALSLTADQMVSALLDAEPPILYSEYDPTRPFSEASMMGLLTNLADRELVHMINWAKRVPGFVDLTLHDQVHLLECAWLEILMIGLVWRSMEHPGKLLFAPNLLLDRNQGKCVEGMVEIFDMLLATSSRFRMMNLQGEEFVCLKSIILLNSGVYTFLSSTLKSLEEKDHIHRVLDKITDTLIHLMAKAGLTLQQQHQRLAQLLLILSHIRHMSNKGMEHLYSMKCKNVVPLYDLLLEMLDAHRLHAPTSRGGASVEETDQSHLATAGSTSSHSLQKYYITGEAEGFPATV
In short: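 Estradiol at 0.1 nM (final) stimulates the endogenous ER-alpha of VM7Luc4E2 cells carrying an ERE-driven luciferase; compounds are co-incubated 22 h at 37C and luciferase output quantified by luminescence.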
On the % scale 0 is the no-effect control and ±100 the full control effect.

Cc1ccc(S(=O)(=O)NC2CCCCC2)cc1
inactive: Potency [1] | Potency [2] | Potency [3] | Potency [4] | Potency [5] | Potency [6] | Potency [7] | Potency [8] | Potency [9] | Potency [10] | Potency [11] | Potency [12] | Potency [13] | Potency [14] | Potency [15]

CCCCN(CCCC)CCCOC(=O)c1ccc(N)cc1
inactive: Potency [1] | Potency [2] | Potency [16] | Potency [4] | Potency [5] | Potency [17] | Potency [6] | Potency [7] | Potency [8] | Potency [9] | Potency [10] | Potency [11] | outcome [18] | Potency [12] | Potency [13] | Potency [14] | Potency [15]

COc1cc2c(cc1OC)-c1cc(=Nc3c(C)cc(C)cc3C)n(C)c(=O)n1CC2
inactive: Potency [1] | Potency [2] | Potency [3] | Potency [5] | Potency [6] | Potency [7] | Potency [8] | Potency [10] | Potency [11] | Potency [19] | outcome [18] | Potency [12] | Potency [13] | Potency [14]

CN(C)C(=O)Nc1ccc(Oc2ccc(Cl)cc2)cc1
inactive: Potency [1] | Potency [2] | Potency [3] | Potency [4] | Potency [5] | Potency [7] | Potency [8] | Potency [9] | Potency [10] | Potency [11] | Potency [12] | Potency [13] | Potency [14] | Potency [15]

COc1ccc([C@@H]2Sc3ccccc3NC(=O)[C@@H]2O)cc1
inactive: Potency [1] | Potency [2] | Potency [3] | Potency [4] | Potency [5] | Potency [6] | Potency [7] | Potency [8] | Potency [9] | Potency [10] | Potency [11] | Potency [19] | Potency [12] | Potency [13] | Potency [14] | Potency [15]

CC1C2CC(CC2C2CCCC(O)C2)C1(C)C (centres undefined)
active: Potency [2] 49 µM | Potency [7] 49 µM | Potency [9] 43.6 µM
inactive: Potency [1] | Potency [3] | Potency [5] | Potency [17] | Potency [6] | Potency [8] | Potency [10] | Potency [11] | Potency [12] | Potency [15]

CC(N)CN (centres undefined)
inactive: Potency [1] | Potency [2] | Potency [3] | Potency [4] | Potency [5] | Potency [6] | Potency [7] | Potency [8] | Potency [9] | Potency [10] | Potency [11] | Potency [20] | Potency [12] | Potency [13] | Potency [14] | Potency [15]

CO[Si](C)(OC)OC
inactive: Potency [1] | Potency [2] | Potency [3] | Potency [4] | Potency [5] | Potency [6] | Potency [7] | Potency [8] | Potency [9] | Potency [10] | Potency [11] | Potency [20] | Potency [12] | Potency [13] | Potency [14] | Potency [15]

CC(C)(C)C(=O)C(Oc1ccc(Cl)cc1)n1ccnc1 (centres undefined)
inactive: Potency [1] | Potency [2] | Potency [16] | Potency [4] | Potency [5] | Potency [17] | Potency [6] | Potency [7] | Potency [8] | Potency [10] | Potency [11] | Potency [20] | outcome [18] | Potency [12] | Potency [13] | Potency [14] | Potency [15]

Cn1c(=O)c2c(ncn2CC(=O)O)n(C)c1=O
inactive: Potency [1] | Potency [2] | Potency [3] | Potency [4] | Potency [5] | Potency [17] | Potency [6] | Potency [8] | Potency [9] | Potency [10] | Potency [11] | Potency [19] | Potency [12] | Potency [13] | Potency [14] | Potency [15]

C/C(=N/NC(=O)c1ccncc1)C(=O)O
inactive: Potency [1] | Potency [2] | Potency [16] | Potency [4] | Potency [17] | Potency [6] | Potency [7] | Potency [8] | Potency [10] | Potency [11] | Potency [19] | Potency [20] | Potency [12] | Potency [13] | Potency [14] | Potency [15]

CCC(C)(O)CCC=C(C)C (centres undefined)
inactive: Potency [1] | Potency [2] | Potency [16] | Potency [4] | Potency [5] | Potency [17] | Potency [6] | Potency [7] | Potency [8] | Potency [10] | Potency [11] | Potency [20] | Potency [12] | Potency [13] | Potency [14] | Potency [15]

OC(CCCN1CCCCC1)(c1ccccc1)c1ccccc1
inactive: Potency [1] | Potency [2] | Potency [16] | Potency [4] | Potency [17] | Potency [6] | Potency [7] | Potency [8] | Potency [9] | Potency [11] | Potency [19] | Potency [20] | Potency [12] | Potency [13] | Potency [14] | Potency [15]

CN1CCN(c2c(F)cc3c(=O)c(C(=O)O)cn4c3c2OCN4C)CC1
inactive: activity change, negative = cytotoxicity [1] -2.72% [at 15.8 µM] | cytotoxicity increase [2] -5.3% [at 15.8 µM] | cytotoxicity increase [16] -4.96% [at 15.8 µM] | cytotoxicity increase [4] -22% [at 15.8 µM] | activity change, negative = cytotoxicity [17] 0.438% [at 15.8 µM] | activity change, negative = cytotoxicity [6] 1.15% [at 15.8 µM] | activity change [7] -3.76% [at 15.8 µM, active compounds read high] | activity change, negative = cytotoxicity [8] 2.43% [at 15.8 µM] | cytotoxicity increase [9] -3.25% [at 15.8 µM] | activity change, negative = cytotoxicity [10] 0.712% [at 19 µM] | viability change, negative = cytotoxic [11] 0.172% [at 19 µM] | outcome [18] | activity change, negative = inhibition [12] 8.76% [at 19 µM] | activity change, negative = cytotoxicity [13] -3.29% [at 19 µM] | viability change, negative = cytotoxic [14] 2.32% [at 19 µM] | viability change, negative = cytotoxic [15] -1.18% [at 19 µM]

CCCCC(CC)COC(=O)COc1ccc(Cl)cc1C (centres undefined)
inactive: Potency [1] | Potency [2] | Potency [3] | Potency [4] | Potency [5] | Potency [17] | Potency [6] | Potency [8] | Potency [9] | Potency [10] | Potency [11] | Potency [20] | Potency [12] | Potency [13] | Potency [14] | Potency [15]
